Measurements taken from PubChem BioAssay (NCATS).
Records with an inconclusive call do not appear. Unless noted, calls come from the whole dose curve; as a rule, active = well fitted curve in either direction with a large enough effect (not every such curve was filed as active); inconclusive = small, poorly fitted or top-dose-only effect, or another doubt; inactive = flat fitted curve, though single readings scatter.

Test system: not listed separately
Assay: Stat Signaling Pathway (AID 446);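 note: ME-180 cervical cancer cells given 40 pM IL-6 alongside compound; SIE-controlled beta-lactamase reporter measured as 460/530 nm FRET emission ratio; % is set by controls: 0 for no effect and ±100 for the full control effect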
Details: ME-180 SIE beta-lactamase reporter, IL-6 stimulated, 5 h; at 17.2 µM (top of the series) unless noted
Method in brief: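 ME-180 SIE-bla cells; overnight plating; cpd + IL-6 40 pM, 5 h, 37 C; LiveBLAzer 2.5 h RT; 460/530 nm emission ratio. Normalized to 300 pM IL-6 and 125 nM JAK inhibitor controls.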

activity, negative = inhibition, inactive:
CCOC(=O)CCc1c(C)c(C#N)c2nc3ccccc3n2c1-n1ccnc1C -4.34%
COc1cc(C)nc(Nc2nc(C)c(C(C)=O)s2)n1 4.9%
CC12CCC(C(=O)NCCCN3CCOCC3)(OC1=O)C2(C)C (stereo not given) 3.88%
COc1ccc(Nc2nnc(C)c3ccccc23)cc1C(N)=O -9.16%
CCOC(=O)C1CSc2[nH]c(=O)sc2C1c1ccccc1 (stereo not given) -1.01%
CCOc1cccc(-c2nnc3sc(-c4ccco4)nn23)c1 -18.8%
COC(=O)CSc1nc2c(c(=O)n(C)c(=O)n2C)n1CCC(C)C 6.93%
O=C1OC2CCC1(c1ccccc1)C2 (stereo not given) -3.95%
Cc1ccc(C2CC(C(F)(F)F)n3ncc(C(N)=O)c3N2)cc1 (stereo not given) 5.84%
COc1cc(C(=O)NCC(=O)n2nc(C)cc2C)cc(OC)c1OC 0.715%
O=C1C2ON(c3ccccc3)C(c3ccncc3)C2C(=O)N1c1ccc(Br)cc1 (stereo not given) -10.2%
COc1ccccc1NC(=O)c1c(C)cc(=O)oc1C 0.453%
CCOc1ccc(-c2nnc3sc(-c4c(OC)cccc4OC)nn23)cc1 8.95%
Cc1nc(SC2C=CS(=O)(=O)C2)n[nH]1 (stereo not given) 2.19%
Cc1ccc(C2C(C(=O)c3cc4ccccc4o3)=C(O)C(=O)N2CCCN(C)C)cc1 (stereo not given) 1.75%
COc1ccc(C(=O)Nc2ccccc2N2CCOCC2)cc1Br -8.26%
COc1cc(C2CC(C(F)(F)F)n3ncc(C(=O)O)c3N2)cc(OC)c1OC (stereo not given) 7.46%
CCc1nc2n[nH]c(N)c2c2c1CCCC2 -2.34%
c1coc(CNc2ncnc3ccccc23)c1 -18.3%
CC(C)CNc1nc2c(c(=O)n(C)c(=O)n2C)n1Cc1cccc(Br)c1 -18.2%
COc1cc(C2C(C(=O)c3sc(C)nc3C)=C(O)C(=O)N2CCN(C)C)cc(OC)c1OC (stereo not given) 8.27%
COc1ccc2oc(=O)c(-c3nc(C)cs3)cc2c1 17.3%
Cc1cc(C)n(Cc2cc(C)c(Cn3nc(C)cc3C)cc2C)n1 -5.55%
CCN(CC)C(=O)CSC1=C(C#N)C(c2cccs2)C=C(C)N1 (stereo not given) 6.46%
COc1ccc(CC(=O)OCN2C(=O)c3ccccc3C2=O)cc1 -0.768%
Cn1c(-n2c(-c3ccco3)nc3ccccc3c2=O)nc2ccccc21 9.91%
CN(C)CCNC(=O)C12CC3(C)CC(C)(CC(C)(C3)C1)C2 8.6%
C=CCSc1nc(C)c(CC=C)c(=O)[nH]1 0.0275%
O=C1NCC(COCC2CC=CCC2)O1 (stereo not given) 2.08%
COCCOC(=O)c1c(C)nc(SCC(=O)Nc2ccc(C)cc2)c(C#N)c1-c1ccco1 -18.9%
Cc1cc(=O)oc(C)c1C(=O)NCCNC(=O)c1c(C)cc(=O)oc1C 6.54%
CC1(C2(O)CC(c3ccccc3)ON2)CCCCC1 (stereo not given) -1.99%
CC(C)c1nc2n[nH]c(N)c2c2c1CCC2 -1.39%
COCCOC(=O)C1=C(C)OC(N)=C(C#N)C1c1ccco1 (stereo not given) -4.05%
CC(=O)C(=[N+]=[N-])C(=O)NCc1ccccc1 1.88%
CCOC(=O)CSc1nc2sc3c(c2c(=O)[nH]1)CC(C)(C)OC3 4.32%
COc1cccc(-c2nn3c(-c4ccccn4)nnc3s2)c1 9.86%
O=C(c1coc(=O)c(Br)c1)N1CCOCC1 1.69%
COCCN(Cc1ccccc1)P(=O)(O)c1ccccc1OCC(=O)O 2.47%
CCCCn1c(=O)n(C)c(=O)c2c3c(sc21)COC(C)(C)C3 -7.31%

Biological target: Glucocorticoid receptor (Homo sapiens) (UniProt P04150)
Assay: GR-GFP Redistribution (AID 450;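 active = compounds whose dose series gives a full or clear partial fitted curve of increased nuclear translocation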; note: potency is the fitted concentration of half-maximal effect)
Details: U2OS GR-GFP nuclear translocation, laser cytometry, 2 h; series mostly up to 20.6 µM

Glucocorticoid receptor (Homo sapiens), sequence (P04150 whole entry, looked up): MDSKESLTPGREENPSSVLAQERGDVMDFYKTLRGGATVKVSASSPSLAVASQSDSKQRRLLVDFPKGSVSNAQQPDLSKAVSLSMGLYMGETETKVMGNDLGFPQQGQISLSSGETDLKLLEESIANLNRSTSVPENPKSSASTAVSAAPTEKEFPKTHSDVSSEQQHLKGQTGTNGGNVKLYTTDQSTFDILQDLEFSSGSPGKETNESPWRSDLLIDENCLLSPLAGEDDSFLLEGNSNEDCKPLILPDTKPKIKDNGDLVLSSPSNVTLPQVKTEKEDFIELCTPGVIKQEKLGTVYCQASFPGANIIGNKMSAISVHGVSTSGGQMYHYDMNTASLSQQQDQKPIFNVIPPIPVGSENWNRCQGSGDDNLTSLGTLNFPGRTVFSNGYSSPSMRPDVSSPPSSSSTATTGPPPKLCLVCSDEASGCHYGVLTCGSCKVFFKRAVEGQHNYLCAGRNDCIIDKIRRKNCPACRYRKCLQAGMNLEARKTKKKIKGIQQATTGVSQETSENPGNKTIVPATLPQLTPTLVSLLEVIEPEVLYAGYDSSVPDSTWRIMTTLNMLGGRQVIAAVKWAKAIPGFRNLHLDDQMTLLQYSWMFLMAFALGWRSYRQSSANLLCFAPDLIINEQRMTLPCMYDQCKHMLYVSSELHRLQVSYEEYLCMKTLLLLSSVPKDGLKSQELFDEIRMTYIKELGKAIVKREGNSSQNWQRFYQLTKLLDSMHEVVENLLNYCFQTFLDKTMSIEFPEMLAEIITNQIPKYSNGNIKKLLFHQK

Potency, inactive:
CCOC(=O)CCc1c(C)c(C#N)c2nc3ccccc3n2c1-n1ccnc1C > 20.6 µM
COc1cc(C)nc(Nc2nc(C)c(C(C)=O)s2)n1 > 20.6 µM
CC12CCC(C(=O)NCCCN3CCOCC3)(OC1=O)C2(C)C (stereo not given) > 20.6 µM
COc1ccc(Nc2nnc(C)c3ccccc23)cc1C(N)=O > 20.6 µM
CCOC(=O)C1CSc2[nH]c(=O)sc2C1c1ccccc1 (stereo not given) > 20.6 µM
CCOc1cccc(-c2nnc3sc(-c4ccco4)nn23)c1 > 20.6 µM
COC(=O)CSc1nc2c(c(=O)n(C)c(=O)n2C)n1CCC(C)C > 20.6 µM
O=C1OC2CCC1(c1ccccc1)C2 (stereo not given) > 20.6 µM
Cc1ccc(C2CC(C(F)(F)F)n3ncc(C(N)=O)c3N2)cc1 (stereo not given) > 20.6 µM
COc1cc(C(=O)NCC(=O)n2nc(C)cc2C)cc(OC)c1OC > 20.6 µM
O=C1C2ON(c3ccccc3)C(c3ccncc3)C2C(=O)N1c1ccc(Br)cc1 (stereo not given) > 20.6 µM
COc1ccccc1NC(=O)c1c(C)cc(=O)oc1C > 20.6 µM
CCOc1ccc(-c2nnc3sc(-c4c(OC)cccc4OC)nn23)cc1 > 20.6 µM
Cc1nc(SC2C=CS(=O)(=O)C2)n[nH]1 (stereo not given) > 20.6 µM
Cc1ccc(C2C(C(=O)c3cc4ccccc4o3)=C(O)C(=O)N2CCCN(C)C)cc1 (stereo not given) > 20.6 µM
COc1ccc(C(=O)Nc2ccccc2N2CCOCC2)cc1Br > 20.6 µM
COc1cc(C2CC(C(F)(F)F)n3ncc(C(=O)O)c3N2)cc(OC)c1OC (stereo not given) > 20.6 µM
CCc1nc2n[nH]c(N)c2c2c1CCCC2 > 20.6 µM
c1coc(CNc2ncnc3ccccc23)c1 > 20.6 µM
CC(C)CNc1nc2c(c(=O)n(C)c(=O)n2C)n1Cc1cccc(Br)c1 > 20.6 µM
COc1cc(C2C(C(=O)c3sc(C)nc3C)=C(O)C(=O)N2CCN(C)C)cc(OC)c1OC (stereo not given) > 20.6 µM
COc1ccc2oc(=O)c(-c3nc(C)cs3)cc2c1 > 20.6 µM
Cc1cc(C)n(Cc2cc(C)c(Cn3nc(C)cc3C)cc2C)n1 > 20.6 µM
CCN(CC)C(=O)CSC1=C(C#N)C(c2cccs2)C=C(C)N1 (stereo not given) > 20.6 µM
COc1ccc(CC(=O)OCN2C(=O)c3ccccc3C2=O)cc1 > 20.6 µM
Cn1c(-n2c(-c3ccco3)nc3ccccc3c2=O)nc2ccccc21 > 20.6 µM
CN(C)CCNC(=O)C12CC3(C)CC(C)(CC(C)(C3)C1)C2 > 20.6 µM
C=CCSc1nc(C)c(CC=C)c(=O)[nH]1 > 20.6 µM
O=C1NCC(COCC2CC=CCC2)O1 (stereo not given) > 20.6 µM
COCCOC(=O)c1c(C)nc(SCC(=O)Nc2ccc(C)cc2)c(C#N)c1-c1ccco1 > 20.6 µM
Cc1cc(=O)oc(C)c1C(=O)NCCNC(=O)c1c(C)cc(=O)oc1C > 20.6 µM
CC1(C2(O)CC(c3ccccc3)ON2)CCCCC1 (stereo not given) > 20.6 µM
CC(C)c1nc2n[nH]c(N)c2c2c1CCC2 > 20.6 µM
COCCOC(=O)C1=C(C)OC(N)=C(C#N)C1c1ccco1 (stereo not given) > 20.6 µM
CC(=O)C(=[N+]=[N-])C(=O)NCc1ccccc1 > 20.6 µM
CCOC(=O)CSc1nc2sc3c(c2c(=O)[nH]1)CC(C)(C)OC3 > 20.6 µM
COc1cccc(-c2nn3c(-c4ccccn4)nnc3s2)c1 > 20.6 µM
O=C(c1coc(=O)c(Br)c1)N1CCOCC1 > 20.6 µM
COCCN(Cc1ccccc1)P(=O)(O)c1ccccc1OCC(=O)O > 20.6 µM
CCCCn1c(=O)n(C)c(=O)c2c3c(sc21)COC(C)(C)C3 > 20.6 µM
